# Reference: PubChem BioAssay (NCATS)
# Several values for one entry are separate records, joined by “and”; a condition that tells them apart may be missing. Equal entries are not always repeated. Records with an inconclusive call do not appear. Activity calls are given as the source filed them. Unless noted, calls come from the whole dose curve; as a rule, active = well fitted curve in the direction sought with a large enough effect; inconclusive = small, poorly fitted or top-dose-only effect, or another doubt; inactive = no such curve, though single readings can be large; an effect the other way counts as inactive or inconclusive.
# How the values were obtained:
# [1] = molecular target: Tyrosine-protein kinase Yes (Homo sapiens) (UniProt P07947); assay: qHTS for small molecule inhibitors of Yes1 kinase: Primary Screen (AID 686947); note: nearly all actives have a fitted effect of over 60% in size; note: potency is the fitted concentration of half-maximal effect
# How it was run: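 ADP-Glo luminescence reports ADP formed by 4 nM Yes1 phosphorylating poly(E4Y) (0.3 mg/mL) with 0.1 mM ATP for 60 min at room temperature, following 20 min compound preincubation; normalised between DMSO wells with and without enzyme.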
# [2] = qHTS for small molecule inhibitors of Yes1 kinase: Counter Assay (AID 686950);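 note: no kinase present so only ADP-Glo detection of a fixed ADP amount is tested; luminescence from ADP-Glo reporting ADP in a fixed ATP and ADP mixture; 0% = DMSO wells with ATP plus ADP and -100% = ATP-only wells without ADP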
# How it was run: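 ADP-Glo luminescence read after a 60 min room-temperature incubation of compound with an ATP/ADP mix (0.08 mM/0.02 mM) and no kinase, following a 20 min compound preincubation. Signal scaled between ATP+ADP (max) and 0.1 mM ATP-only (min) wells; Tris pH 7.5, Mg2+, DTT.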
# [3] = qHTS Assay for Identifying Gametocytocidal Compounds (AID 743244); note: potency is the fitted concentration of half-maximal effect;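 for max response: % is set by controls: 0 for no effect and ±100 for the full control effect; actives lower the fluorescent signal which means gametocytes are killed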; details: P. falciparum 3D7 stage III-V gametocytes, alamarBlue, 72 h; max response: stronger effect = lower value
# How it was run: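 Compounds are pinned into medium, gametocytes (stage III–V, 3D7, 20,000 cells/well) added, and plates held 72 h at 37 °C in 5% CO2. AlamarBlue follows for 24 h before fluorescence reading.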
# [4] = qHTS profiling for inhibitors of Plasmodium falciparum (3D7) proliferation (AID 743322; call rule not given here;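 note: infected erythrocytes exposed to compound for 72 h before lysis; 100% = DMSO vehicle wells and 0% = 0.29 µM artemisinin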); details: P. falciparum 3D7 proliferation; at 28.7 µM (top of the series) unless noted
# How it was run: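 Parasite DNA was quantified by SYBR Green I fluorescence (ex 485, em 535 nm) after overnight lysis in saponin/Triton buffer at room temperature. Cultures at 0.3% parasitemia and 2.5% hematocrit were first exposed to compound for 72 h at 37 C; signals were normalised to artemisinin (0.29 uM) and vehicle wells.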
# [5] = qHTS profiling for inhibitors of Plasmodium falciparum (DD2) proliferation (AID 743323; call rule not given here); details: lower = more inhibition; at 28.7 µM (top of the series) unless noted
# How it was run: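 P. falciparum Dd2-infected erythrocytes (0.3% parasitemia, 2.5% hematocrit) exposed 72 h at 37 C, 5% CO2. Lysis with SYBR Green, overnight at room temperature, fluorescence 485/535 nm; normalized to 0.29 uM artemisinin and DMSO.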
# [6] = qHTS assay for environmental chemicals that activate the Aryl hydrocarbon Receptor (AhR) signaling pathway (AID 651777); details: 1A2-DRE human hepatoma cells, luciferase, 24 h; stronger effect = higher value; note: % of control where 0% means no effect; nearly all actives have a fitted effect of over 15% in size
# How it was run: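 Induction of CYP1A2 transcription through AhR is detected by luciferase in 1A2-DRE hepatoma cells. Compounds or DMSO act for 24 hr at 37 C before a 30 min One-Glo step at room temperature.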
# [7] = molecular target: Peroxisome proliferator-activated receptor alpha (Homo sapiens) (UniProt Q07869); assay: qHTS assay for small molecule agonists of the peroxisome proliferator-activated receptor alpha (PPARalpha) signaling pathway (AID 651778); details: PathHunter PPARalpha complementation, chemiluminescence, 6 h; stronger effect = higher value; note: % of control where 0% means no effect
# How it was run: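 Chemiluminescence from complemented enzyme reported PPARalpha activation in cells after 6 hr of compound treatment at 37 C. The detection reagent was incubated for 60 min at room temperature, and compounds were scored as agonists.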
# [8] = qHTS assay for small molecule agonists of the antioxidant response element (ARE) signaling pathway measured by Nrf2-dependant transcriptional activity (AID 720636; active = well fitted curve in the direction sought with a large enough effect in the repeat runs; an effect the other way counts as inactive or inconclusive;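 note: HepG2 cells with an ARE-driven luciferase reporter; % of control where 0% means no effect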)
# How it was run: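 We exposed ARE-luc HepG2 cells, seeded in assay medium with 1% dialyzed FBS and allowed 6 hr to adhere, to test compounds overnight (16 hr, 37 C) before measuring luciferase with ONE-Glo.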
# [9] = qHTS assay for small molecule agonists of the antioxidant response element (ARE) signaling pathway measured by Nrf2-dependant transcriptional activity - cell viability counter screen (AID 720653; active = well fitted curve in the direction sought with a large enough effect in the repeat runs; an effect the other way counts as inactive or inconclusive; note: % is set by controls: 0 for no effect and ±100 for the full control effect); details: ARE-bla HepG2 viability, CellTiter-Glo ATP luminescence, 16 h; stronger effect = lower value
# How it was run: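 Cytotoxicity counter screen: intracellular ATP quantified by CellTiter-Glo luminescence in the same ARE-bla HepG2 plates, after 16 h compound exposure and a 2 h beta-lactamase substrate step.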
# [10] = qHTS assay for cell viability of HEK293 cells (AID 743288); details: ATP luminescence (CellTiter-Glo), 18 h; max response: stronger effect = lower value; note: nearly all actives have a fitted effect of over 50% in size; note: potency is the fitted concentration of half-maximal effect; for max response: % is set by controls: 0 for no effect and ±100 for the full control effect
# How it was run: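 Viable-cell counts were inferred from luciferase-based ATP content in HEK293 cells seeded at 2,000/well, pre-incubated ≥5 h, then dosed with DMSO-solubilised compounds for 18 h at 37 C.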
# [11] = molecular target: Arylsulfatase A (Homo sapiens) (UniProt P15289); assay: qHTS screen for enhancers of Arylsulfatase A (ASA1): LOPAC Validation Assay (AID 720538); details: outcome: dose series up to 57.5 µM; note: 0% is about no effect
# How it was run: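 MLD patient fibroblasts (SV40, ASA-I179S), 1536-well; adhere 6 hrs; cpd 48h, 37 degree C, 5% CO2; pNCS 0.5mM final in lysis buffer, 14h RT; stop 1N NaOH final; fluor. Ex525/Em598.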
# [12] = qHTS for compounds that reverse cellular toxicity of Amyloid beta (A-beta) peptide in yeast: LOPAC Validation Assay (AID 720559);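 note: plate controls were DMSO for no effect and equimolar ferric chloride plus clioquinol rescue for full effect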
# How it was run: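 Medium dispensed, compounds pinned, A-beta yeast suspension added; plates held at 30 C for 48 hr; absorbance measured at 600 nm to gauge growth; values scaled between DMSO and FeCl3/clioquinol (equimolar) controls.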
# [13] = qHTS for Activators of Parkin Expression: LOPAC Validation Assay (NLuc Reporter) (AID 720572)
# How it was run: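 Compound effects on Parkin promoter activity were measured as NanoLuc luminescence after 24 h at 37 C. The neuronal reporter line also carried FLuc, which was read first. LOPAC compounds were tested at 7 concentrations, with normalization to DMSO (0%) and positive control (100%).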
# [14] = qHTS for Activators of Parkin Expression: LOPAC Validation Assay (FLuc Reporter) (AID 720573)
# How it was run: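 Cells seeded, 24 h; compounds pinned, 7-pt dose response; 24 h at 37 C/5% CO2; volume reduced; FLuc reagent 10 min RT; luminescence read. Normalization: DMSO = 0, positive control = 100%.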
# [15] = molecular target: T1, Hexokinase-4 (Homo sapiens) + Glucokinase regulatory protein (Homo sapiens) (UniProt P35557+Q14397); assay: qHTS assay for inhibitors of recombinant human GCK-GKRP interaction: Diaphorase-coupled assay (AID 743205)
# How it was run: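 25 mM Hepes pH 7.6, 5 mM glucose, 0.4 mM ATP, 4 U/ml G6PDH; 10 nM each GST-GCK/FLAG-GKRP. Kinetic fluorescence read, 1/min × 30 min. Normalized: DMSO ± enzyme = max/min.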
# [16] = molecular target: T1, Hexokinase-4 (Homo sapiens) + Glucokinase regulatory protein (Homo sapiens); assay: qHTS assay for inhibitors of recombinant human GCK-GKRP interaction: ADP-Glo assay (AID 743206);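 note: plate controls were DMSO plus enzyme for no effect and no enzyme for full effect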
# How it was run: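 Pin-transferred compounds meet a 15 nM GST-GCK/15 nM FLAG-GKRP/2 uM S6P mix (dispense concentrations). ATP is then added to 0.4 mM final with 5 mM glucose, and the reaction runs 60 min at room temperature. ADP is quantified luminescently.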
# [17] = molecular target: T1, Hexokinase-4 (Homo sapiens) + Glucokinase regulatory protein (Homo sapiens); assay: qHTS assay for inhibitors of recombinant human GCK-GKRP interaction: HTRF assay (AID 743207);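 note: 0% = DMSO with GCK present and -100% = DMSO wells lacking GCK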
# How it was run: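 5 nM GST-GCK + 5 nM FLAG-GKRP + 2 uM S6P, pH 7.1 buffer (25 mM Hepes, 2 mM MgCl2, 25 mM KCl, 1 mM DTT, Tween/BSA); pin-transferred cpd; anti-FLAG XL665/anti-GST K; 60 min RT; HTRF.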
# [18] = qHTS assay for cell viability of the p53RE-bla HCT-116 cell line (AID 743292); note: nearly all actives have a fitted effect of over 55% in size; note: potency is the fitted concentration of half-maximal effect
# How it was run: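 In this qHTS counter-screen, metabolically competent p53RE-bla HCT-116 cells were counted via their ATP content. Compounds were applied for 16 h at 37 C and luciferase-coupled luminescence was measured.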
# T1 sequence (P35557 whole entry, looked up): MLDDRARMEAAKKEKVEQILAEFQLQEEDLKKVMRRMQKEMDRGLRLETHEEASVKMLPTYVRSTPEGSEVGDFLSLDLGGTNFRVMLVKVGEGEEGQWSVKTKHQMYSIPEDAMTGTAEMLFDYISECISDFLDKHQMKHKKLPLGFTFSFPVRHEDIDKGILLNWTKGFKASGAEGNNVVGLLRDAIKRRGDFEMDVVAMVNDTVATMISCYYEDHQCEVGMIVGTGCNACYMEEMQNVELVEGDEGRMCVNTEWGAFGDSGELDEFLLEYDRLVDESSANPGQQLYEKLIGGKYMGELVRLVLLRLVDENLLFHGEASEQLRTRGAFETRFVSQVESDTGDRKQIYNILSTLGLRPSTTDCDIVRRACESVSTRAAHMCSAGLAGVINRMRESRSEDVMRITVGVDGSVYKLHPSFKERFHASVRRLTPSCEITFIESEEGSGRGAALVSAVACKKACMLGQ
# T1 sequence (Q14397 whole entry, looked up): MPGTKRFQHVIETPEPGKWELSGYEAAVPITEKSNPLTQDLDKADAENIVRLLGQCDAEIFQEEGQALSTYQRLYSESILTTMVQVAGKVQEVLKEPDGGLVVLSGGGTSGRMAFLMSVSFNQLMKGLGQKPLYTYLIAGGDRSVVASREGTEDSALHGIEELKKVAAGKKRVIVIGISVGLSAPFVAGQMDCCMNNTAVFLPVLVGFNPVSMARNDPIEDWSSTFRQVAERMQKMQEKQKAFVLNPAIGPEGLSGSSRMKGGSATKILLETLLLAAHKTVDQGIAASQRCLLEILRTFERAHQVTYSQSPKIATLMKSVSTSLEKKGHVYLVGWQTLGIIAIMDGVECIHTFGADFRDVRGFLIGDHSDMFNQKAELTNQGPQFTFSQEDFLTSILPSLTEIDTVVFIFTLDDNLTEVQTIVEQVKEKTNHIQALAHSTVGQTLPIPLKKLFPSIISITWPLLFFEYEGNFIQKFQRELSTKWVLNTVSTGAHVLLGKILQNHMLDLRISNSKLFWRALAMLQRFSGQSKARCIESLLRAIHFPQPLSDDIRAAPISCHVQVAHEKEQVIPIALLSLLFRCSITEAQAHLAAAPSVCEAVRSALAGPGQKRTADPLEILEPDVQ
# Sequence of Tyrosine-protein kinase Yes (Homo sapiens) (P07947 whole entry, looked up): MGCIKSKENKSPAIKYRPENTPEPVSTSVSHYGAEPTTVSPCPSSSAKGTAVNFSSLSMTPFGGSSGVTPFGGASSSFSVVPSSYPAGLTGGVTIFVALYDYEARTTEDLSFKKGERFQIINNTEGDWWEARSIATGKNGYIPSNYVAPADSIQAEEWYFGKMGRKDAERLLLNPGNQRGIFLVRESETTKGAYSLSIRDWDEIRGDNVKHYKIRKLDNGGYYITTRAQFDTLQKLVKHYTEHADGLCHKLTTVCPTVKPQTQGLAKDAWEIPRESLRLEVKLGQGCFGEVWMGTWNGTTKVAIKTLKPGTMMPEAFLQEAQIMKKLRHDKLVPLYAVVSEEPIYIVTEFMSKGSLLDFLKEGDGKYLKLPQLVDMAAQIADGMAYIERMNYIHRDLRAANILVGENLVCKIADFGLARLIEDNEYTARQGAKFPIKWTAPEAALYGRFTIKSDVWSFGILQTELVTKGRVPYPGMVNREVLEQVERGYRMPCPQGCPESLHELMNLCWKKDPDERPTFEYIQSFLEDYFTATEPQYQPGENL
# Sequence of Arylsulfatase A (Homo sapiens) (P15289 whole entry, looked up): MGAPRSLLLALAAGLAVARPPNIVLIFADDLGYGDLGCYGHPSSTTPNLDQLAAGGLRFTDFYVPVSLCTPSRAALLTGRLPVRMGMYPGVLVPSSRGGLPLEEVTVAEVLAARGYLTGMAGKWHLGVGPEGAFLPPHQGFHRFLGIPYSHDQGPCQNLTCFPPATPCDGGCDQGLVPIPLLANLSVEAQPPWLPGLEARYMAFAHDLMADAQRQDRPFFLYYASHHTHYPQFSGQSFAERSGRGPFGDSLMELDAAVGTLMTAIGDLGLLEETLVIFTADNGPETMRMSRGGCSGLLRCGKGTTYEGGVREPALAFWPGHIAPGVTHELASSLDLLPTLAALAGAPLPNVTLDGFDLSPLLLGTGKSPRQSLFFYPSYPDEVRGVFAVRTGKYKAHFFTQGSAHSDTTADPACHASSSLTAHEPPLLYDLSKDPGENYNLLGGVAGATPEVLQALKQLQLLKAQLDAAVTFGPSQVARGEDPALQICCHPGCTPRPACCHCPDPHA
# Sequence of Peroxisome proliferator-activated receptor alpha (Homo sapiens) (Q07869 whole entry, looked up): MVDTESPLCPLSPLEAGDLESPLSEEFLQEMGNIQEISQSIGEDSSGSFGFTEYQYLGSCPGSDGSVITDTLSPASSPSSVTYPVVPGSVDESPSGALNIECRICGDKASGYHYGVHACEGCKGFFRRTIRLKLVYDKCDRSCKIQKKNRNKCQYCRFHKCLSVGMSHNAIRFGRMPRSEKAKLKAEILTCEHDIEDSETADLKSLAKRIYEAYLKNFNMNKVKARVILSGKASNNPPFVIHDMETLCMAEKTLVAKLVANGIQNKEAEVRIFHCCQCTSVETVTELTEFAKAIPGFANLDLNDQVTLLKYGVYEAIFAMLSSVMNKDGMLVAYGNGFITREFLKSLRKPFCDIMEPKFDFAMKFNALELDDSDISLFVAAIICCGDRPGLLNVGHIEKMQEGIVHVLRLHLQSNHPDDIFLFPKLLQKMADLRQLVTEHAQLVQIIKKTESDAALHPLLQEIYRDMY
smiles,measurement,setting,value
COc1cc2nccc(Oc3ccc(NC(=O)NC4CC4)c(Cl)c3)c2cc1C(N)=O,Potency,[1],3.45 µM (active)
same,outcome,[2],inactive
same,max response,[3],-10.8% (inactive)
same,remaining parasite growth % (stronger effect = lower value),[4],63.1%
same,"activity, percent of control",[5],67.5%
Cc1c(C)c2c(c(C)c1O)CCC(C)(COc1ccc(CC3SC(=O)NC3=O)cc1)O2 (stereo not drawn),activation,[6],5.68% (inactive)
same,max response,[7],1.07% (inactive)
same,Potency,[1],inactive
same,outcome,[2],inactive
same,outcome,[8],inactive
same,max response,[9],5.17% (inactive)
same,max response,[3],13.5% (inactive) and 17.4% (inactive)
same,max response,[10],-10.3% (inactive)
same,remaining parasite growth % (stronger effect = lower value),[4],93.1%
same,"activity, percent of control",[5],80%
CC[C@H](Nc1ncnc2nc[nH]c12)c1nc2cccc(F)c2c(=O)n1-c1ccccc1,Potency,[1],inactive
same,outcome,[2],inactive
same,max response,[3],14.6% (inactive)
CNC(=O)c1ccc(C)c(-n2c(C)cc(OCc3ccc(F)cc3F)c(Br)c2=O)c1,Potency,[1],inactive
same,outcome,[2],inactive
same,max response,[3],32.9% (inactive)
same,remaining parasite growth % (stronger effect = lower value),[4],91.9%
same,"activity, percent of control",[5],80.8%
N#Cc1ccc(C(c2ccc(C#N)cc2)n2cncn2)cc1,Potency,[1],inactive
same,outcome,[2],inactive
same,max response,[3],16.5% (inactive) and 0.241% (inactive)
same,remaining parasite growth % (stronger effect = lower value),[4],85.5%
same,"activity, percent of control",[5],86.6%
OC(CN1CCC(Cc2ccc(F)cc2)CC1)c1ccc(Cl)cc1 (stereo not drawn),Potency,[1],inactive
same,outcome,[2],inactive
same,outcome,[11],inactive
same,outcome,[12],inactive
same,Potency,[13],inactive
same,outcome,[14],inactive
same,outcome,[15],inactive
same,outcome,[16],inactive
same,outcome,[17],inactive
same,Potency,[3],7.43 µM (active)
same,remaining parasite growth % (stronger effect = lower value),[4],1.14% and 5.06%
same,"activity, percent of control",[5],1.06% and 4.92%
COc1ccc2nc(S(=O)Cc3ncc(C)c(OC)c3C)[nH]c2c1 (stereo not drawn),max response,[7],6.65% (inactive)
same,Potency,[1],inactive
same,outcome,[2],inactive
same,max response,[9],1.66% (inactive)
same,max response,[3],-5.18% (inactive) and -4.42% (inactive)
same,max response,[10],-16.7% (inactive)
same,Potency,[18],inactive
same,remaining parasite growth % (stronger effect = lower value),[4],91.3% and 101%
same,"activity, percent of control",[5],93.3% and 100%
Cc1cc2c(C(C)C)c(O)c(O)c(C=O)c2c(O)c1-c1c(C)cc2c(C(C)C)c(O)c(O)c(C=O)c2c1O,activation,[6],-3.15% (inactive)
same,outcome,[2],inactive
same,outcome,[12],inactive
same,Potency,[13],inactive
same,outcome,[15],inactive
same,Potency,[10],35.5 µM (active)
same,Potency,[18],12.6 µM (active)
same,remaining parasite growth % (stronger effect = lower value),[4],5.05% and 5.11%
same,"activity, percent of control",[5],13.9% and 10.5%
CC(C)(Sc1ccc(CCN(CCCCC2CCCCC2)C(=O)NC2CCCCC2)cc1)C(=O)O,activation,[6],0.388% (inactive)
same,outcome,[2],inactive
same,outcome,[11],inactive
same,outcome,[12],inactive
same,Potency,[13],inactive
same,outcome,[14],inactive
same,outcome,[8],inactive
same,max response,[9],1.89% (inactive)
same,outcome,[15],inactive
same,outcome,[17],inactive
same,max response,[3],7.17% (inactive) and -0.948% (inactive)
same,max response,[10],-6.91% (inactive)
same,Potency,[18],12.6 µM (active)
same,remaining parasite growth % (stronger effect = lower value),[4],98.9%
same,"activity, percent of control",[5],100%
